{
  "source": "PubChem BioAssay AID811",
  "about": "(The Scripps Research Institute Molecular Screening Center, 2007)",
  "note": "Screen size: about 16,000 compounds; about 10 (0.06%) were called active. What follows is part of a selection rich in actives, with near analogues and random picks from the rest. A number with no mark means an inactive call. Rule as the data show it: active = inhibition above about 45%; inactive = the rest.",
  "data": [
    {"molecular_target": "Toll-like receptor 4 (Homo sapiens) (UniProt O00206)", "sequence (O00206 whole entry, looked up)": "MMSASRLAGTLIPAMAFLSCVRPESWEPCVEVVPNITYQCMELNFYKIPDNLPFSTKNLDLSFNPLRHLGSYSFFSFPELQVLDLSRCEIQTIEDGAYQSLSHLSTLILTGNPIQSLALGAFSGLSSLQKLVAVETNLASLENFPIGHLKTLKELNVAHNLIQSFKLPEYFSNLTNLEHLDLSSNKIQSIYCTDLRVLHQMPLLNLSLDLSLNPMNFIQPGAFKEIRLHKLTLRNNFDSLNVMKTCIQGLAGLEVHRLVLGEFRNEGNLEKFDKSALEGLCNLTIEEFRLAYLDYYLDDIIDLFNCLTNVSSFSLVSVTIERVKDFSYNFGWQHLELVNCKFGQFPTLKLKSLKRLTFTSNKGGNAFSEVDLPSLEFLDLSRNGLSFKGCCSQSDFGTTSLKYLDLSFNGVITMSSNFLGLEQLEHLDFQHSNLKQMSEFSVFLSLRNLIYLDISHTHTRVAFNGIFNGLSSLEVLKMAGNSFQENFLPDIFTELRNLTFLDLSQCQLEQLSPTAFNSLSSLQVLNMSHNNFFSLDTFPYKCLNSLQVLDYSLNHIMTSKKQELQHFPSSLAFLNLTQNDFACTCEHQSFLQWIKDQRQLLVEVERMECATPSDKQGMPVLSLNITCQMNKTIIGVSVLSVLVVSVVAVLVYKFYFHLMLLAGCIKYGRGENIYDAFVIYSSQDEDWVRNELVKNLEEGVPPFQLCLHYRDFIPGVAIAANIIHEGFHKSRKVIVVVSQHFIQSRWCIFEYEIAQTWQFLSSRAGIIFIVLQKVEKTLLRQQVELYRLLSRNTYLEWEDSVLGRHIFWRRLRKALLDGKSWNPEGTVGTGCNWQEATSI", "assay": "inhibitors of human TLR4-MyD88 binding (AID 811)", "conditions": "Cell-based TLR4-MyD88 binding inhibition assay; at 10 µM; hits give high values", "units": {"inhibition": "%"}, "values": [
      {"smiles": "O=S(=O)(c1ccc(Cl)c(Cl)c1)N1CCc2c([nH]c3ccccc23)C1C(F)(F)F", "note": "(configuration not stated)", "inhibition": 0.92},
      {"smiles": "N/N=c1/nc2sccn2c2ncccc12", "inhibition": -0.03},
      {"smiles": "CCOC1=NC(C(F)(F)F)(C(F)(F)F)N=C(N2CCOCC2)O1", "inhibition": 0.2},
      {"smiles": "CN(C)C(=O)Nc1ccc(C(C)(C)C)cc1", "inhibition": -8.78},
      {"smiles": "N#C/C(=C\\c1ccsc1Sc1ccc(Cl)cc1)S(=O)(=O)c1ccc(Cl)cc1", "inhibition": -3.72},
      {"smiles": "CCOC(=O)c1ccc2nc(C(F)(F)F)cc(N3CCN(Cc4ccccc4)CC3)c2c1", "inhibition": 3.69},
      {"smiles": "CC(C)(C)c1ccc(C(=O)CC(N)=O)cc1", "inhibition": -4.12},
      {"smiles": "CC(C)(C)NC(=O)[C@@H]1C[C@@H]2CCCC[C@@H]2CN1C(=O)c1ccno1", "inhibition": 2.92},
      {"smiles": "CCOC(=O)c1cc(CC)sc1NC(=O)c1cccc(C(F)(F)F)c1", "inhibition": 1.92},
      {"smiles": "Cc1cc(NC(=O)c2cc(-c3ccccc3)c(C(F)(F)F)s2)no1", "inhibition": -1.45},
      {"smiles": "O=S(=O)(c1ccc(Cl)s1)N1CCN(c2ccccc2)CC1", "inhibition": -1.65},
      {"smiles": "CN(C(=O)Nc1ccc(Cl)cc1)n1cnc2ccccc2c1=O", "inhibition": -8.6},
      {"smiles": "Cc1cc(S(=O)(=O)Oc2ccc(OCc3ccccc3)cc2)c(C)cc1Cl", "inhibition": 9.02},
      {"smiles": "N#Cc1c(C(F)(F)F)cc(-c2cccs2)nc1N1CCCCC1", "inhibition": -4.83},
      {"smiles": "OCCNC(=S)Nc1ccccc1-c1ccccc1", "inhibition": 6.35},
      {"smiles": "O=C(CSc1c(F)c(F)c(C(=O)O)c(F)c1F)Nc1cccc(C(F)(F)F)c1", "inhibition": 7.76},
      {"smiles": "COc1ccc(COCC(O)CN2CCN(c3ccc(C(F)(F)F)cn3)CC2)cc1", "note": "(configuration not stated)", "inhibition": -3.92},
      {"smiles": "Fc1cccc(Cl)c1CSc1nccn1-c1cccnc1", "inhibition": 5.59},
      {"smiles": "O=C(CCSc1nc2ccccc2o1)N1CCc2cc([N+](=O)[O-])ccc21", "inhibition": -4.41},
      {"smiles": "N#Cc1c(-c2cccs2)oc(-n2cccc2)c1-c1cc(Br)cs1", "inhibition": 6.38},
      {"smiles": "Cc1nc(C(F)(F)F)ccc1C(=O)NC1CCCc2ccccc21", "note": "(configuration not stated)", "inhibition": 0.52},
      {"smiles": "CC(C)(C)C(=O)NNC(=O)c1ccc(Oc2ccc(C3SCCS3)cc2)o1", "inhibition": -1.82},
      {"smiles": "N#CCCN(CCc1ccccn1)S(=O)(=O)c1ccc2c(c1)CCO2", "inhibition": 3.85},
      {"smiles": "Cc1cc2c(cn1)C(=O)c1ccccc1-2", "inhibition": -3.73},
      {"smiles": "Cc1c(S(=O)(=O)c2ccc(Cl)cc2)csc1C(=O)Nc1ccc2c(c1)OCCO2", "inhibition": -2.01},
      {"smiles": "O=C(Nn1cnnc1)c1cccs1", "inhibition": 1.09},
      {"smiles": "O=C(NNC(=S)Nc1ccccc1Cl)c1ccc(OC(F)(F)F)cc1", "inhibition": 6.01},
      {"smiles": "Cc1ccc(CC(=O)c2cccnc2)cc1", "inhibition": 3.89},
      {"smiles": "CC(=O)OCc1ccc(COC(C)=O)c(OC(C)=O)c1OC(C)=O", "inhibition": -11.5},
      {"smiles": "O=C(CCc1ccc(O)cc1)N/N=C/c1cc(Cl)cc(Cl)c1O", "inhibition": -1.07},
      {"smiles": "CSc1sc(C(N)=O)cc1C#N", "inhibition": -2.28},
      {"smiles": "O=C(NNC(=S)Nc1ccc(S(=O)(=O)N2CCCCC2)cc1)c1ccncc1", "inhibition": 7.23},
      {"smiles": "Cn1cccc1-c1n[nH]c(=S)n1-c1ccc(Cl)cc1Cl", "inhibition": 9.51},
      {"smiles": "Cc1cc(C)nc(N/C=C(\\C#N)S(=O)(=O)c2ccc(Cl)cc2)n1", "inhibition": -13},
      {"smiles": "COc1ccccc1NC(=O)c1ccc(C#Cc2ccccc2)o1", "inhibition": -2.2},
      {"smiles": "O=C(O)c1ccccc1/C=N/Nc1cc(Cl)ccc1Cl", "inhibition": -2.5},
      {"smiles": "CSc1nccc(-c2ccc(S(=O)(=O)n3nc(C)c(Br)c3C)s2)n1", "inhibition": 2.65},
      {"smiles": "Cc1ccc(N=C2SC3(CC3)C(=O)N2c2ccc(C)cc2)cc1", "inhibition": -5.53},
      {"smiles": "O=C(O)CC1(CC(=O)NCc2ccco2)CCCCC1", "inhibition": -10.3},
      {"smiles": "COC(OC)c1ccnc(SCC(=O)Nc2ccc(C(C)C)cc2)n1", "inhibition": -8.52},
      {"smiles": "CCOCCOCCN(CC)c1ccc(N=Nc2c(C#N)cc([N+](=O)[O-])cc2C#N)c(NC(C)=O)c1", "inhibition": -2.49},
      {"smiles": "FC(F)(F)c1csc(N/N=C/c2ccccc2Cl)n1", "inhibition": -1.14},
      {"smiles": "Cc1c(C)c(C)c(CSC(=N)CC#N)c(C)c1C", "inhibition": 1.02},
      {"smiles": "CCOC(=O)Cn1sc2nc(C)cc(C)c2c1=O", "inhibition": -2.32},
      {"smiles": "Cc1cc(-c2noc(-c3cccs3)n2)no1", "inhibition": -6.63},
      {"smiles": "CC(=O)OC1=CCC2C3CC[C@@]4(C)CC(OC(C)=O)CCC4(C)C3C(OC(C)=O)CC12C", "note": "(some centres not stated)", "inhibition": 5.37},
      {"smiles": "CCc1ccnc(NS(=O)(=O)c2ccc3c(c2)OCCO3)c1", "inhibition": -7.82},
      {"smiles": "O/N=C/c1sccc1Oc1ccccc1", "inhibition": 0.35},
      {"smiles": "CC(C)CCOS(=O)(=O)c1ccc2c(c1)Cc1cc(S(=O)(=O)OCCC(C)C)ccc1-2", "inhibition": 4.69},
      {"smiles": "CN(C)c1cccc2c1c(NC(=O)Nc1ccc(OCc3ccccc3)cc1)nn2C", "inhibition": -5.12},
      {"smiles": "N#Cc1nccnc1N1CCN(c2ccccc2)CC1", "inhibition": 10.5},
      {"smiles": "CCOC(=O)Cc1nnc(-c2ccc(Cl)cc2)o1", "inhibition": -0.7},
      {"smiles": "O=C(/C=C/c1cccc2ccccc12)N1CCCCC1", "inhibition": 2.1},
      {"smiles": "NC(=O)c1cccc2c1OCCO2", "inhibition": 10.1},
      {"smiles": "CCN(CCN1C(=O)CCC1=O)c1cccc(NC(C)=O)c1", "inhibition": -4.21},
      {"smiles": "O=C(O)c1nccnc1C(=O)NCCSCc1c(F)cccc1Cl", "inhibition": -7.53},
      {"smiles": "CCOC(=O)CNC(=O)CCc1cc(OC)c(OC)c(OC)c1", "inhibition": -5.89},
      {"smiles": "N/C(=N\\OC(=O)c1ccc(Cl)cc1)c1cccc(CS(=O)(=O)c2ccccn2)c1", "inhibition": -5.81},
      {"smiles": "O=C(OCc1ccco1)c1cnc(Nc2ccc(OC(F)(F)F)cc2)nc1C(F)(F)F", "inhibition": 11.4},
      {"smiles": "CCc1cnc(NS(=O)(=O)c2cc(Cl)sc2Cl)nc1-c1c(F)cccc1F", "inhibition": -8.06},
      {"smiles": "O=C(Nc1ccccc1N1CCOCC1)C1CCN(c2nccc(C(F)(F)F)n2)CC1", "inhibition": 1.1},
      {"smiles": "CC1=NCCNC(C)=C1N1CCOCC1", "inhibition": 2.33},
      {"smiles": "Cc1ccccc1C(=O)NNC(=O)c1ccccc1C1=NCCCN1", "inhibition": 4.96},
      {"smiles": "CCOC(=O)c1sc(SC)c(-c2ccccc2)c1N", "inhibition": 2.9},
      {"smiles": "O=S(=O)(CCN1CCC(C(F)(F)F)CC1)c1ccccc1", "inhibition": -7.12},
      {"smiles": "Nc1c(-c2nnc(SCC(=O)c3ccccc3)o2)cnn1-c1ccccc1", "inhibition": -5.52},
      {"smiles": "O=[N+]([O-])c1ccc(C2CC2(Br)Br)cc1", "note": "(configuration not stated)", "inhibition": 11.1},
      {"smiles": "CCOC(=O)c1nnc2c(Br)c(C)nn2c1C", "inhibition": 0.26},
      {"smiles": "CC1(C)CCc2cc(-c3ccnc(SCC(=O)c4ccccc4)n3)ccc2O1", "inhibition": -13.2},
      {"smiles": "O=C(Oc1ccccc1N1CCCCC1)c1sc2ccccc2c1Cl", "inhibition": 4.69},
      {"smiles": "O=C(O)c1cnc(NCc2ccccc2)s1", "inhibition": -1.62},
      {"smiles": "O=C(CSc1nc2ccccc2o1)N1CCC(n2cccc2)CC1", "inhibition": -8.01},
      {"smiles": "FC(F)(F)c1ccc(-n2cn[nH]c2=S)cc1", "inhibition": -1.09},
      {"smiles": "N#CC(Cc1ccccc1)Sc1ccccc1", "note": "(configuration not stated)", "inhibition": 5.75},
      {"smiles": "CC(=O)c1ccc(C#Cc2ccccc2)cc1", "inhibition": -5.26},
      {"smiles": "Cn1cnnc1SC/C=C/c1ccccc1", "inhibition": -13.5},
      {"smiles": "Cc1ccc(N(C)NC(=O)Nc2ccc(Cl)cc2)nn1", "inhibition": 12.1},
      {"smiles": "CC(C)S(=O)(=O)/C(C#N)=C/NN1CCOCC1", "inhibition": -3.92},
      {"smiles": "O=C(O)CCC(=O)Nc1ccccc1", "inhibition": 0.27},
      {"smiles": "CC1=CC(=O)C(CCC2=CC(=O)C(C)=CC2=O)=CC1=O", "inhibition": -7.79},
      {"smiles": "O=C(O)CCC(=O)Nc1ccc2c(c1)OCCCO2", "inhibition": -5.34},
      {"smiles": "Cc1ccc2c(c1)C(=O)C(=O)S2", "inhibition": 6.48},
      {"smiles": "O=C1CCN(Cc2ccccc2)C(=O)N1c1ccc2c(c1)CCO2", "inhibition": -14.4},
      {"smiles": "O=C1C2C3C=CC(O3)C2C(=O)N1OCc1ccc(OC(F)(F)F)cc1", "note": "(configuration not stated)", "inhibition": 4.1},
      {"smiles": "O=[N+]([O-])c1ccc2ncccc2c1-n1cccc1", "inhibition": 2.94},
      {"smiles": "Clc1cncc(Cl)c1N/N=C/C1CC2C=CC1C2", "note": "(configuration not stated)", "inhibition": 5.74},
      {"smiles": "O=C(N/N=C/c1ccc(Cl)cc1Cl)/C(=C/c1cccs1)NC(=O)c1ccccc1", "inhibition": -7.21},
      {"smiles": "CCOc1ccc(C(N)=O)c(SCC(=O)O)c1", "inhibition": -4.29},
      {"smiles": "CCOC(=O)c1cc(C)n(-c2cccc([N+](=O)[O-])c2)c1-c1ccccc1", "inhibition": -2.88},
      {"smiles": "CSc1nc(N)c2ccccc2n1", "inhibition": -9.58},
      {"smiles": "CN(C)c1cc(-c2cc(Cl)sc2Cl)oc(=O)c1Cl", "inhibition": -4.82},
      {"smiles": "O=C(NNc1ccccc1C(F)(F)F)NS(=O)(=O)c1ccc(Cl)cc1", "inhibition": 2.98},
      {"smiles": "N#Cc1c(N)nc2c3c1NC(O)(c1ccccc1)C(C#N)C3c1cc(Cl)ccc1O2", "note": "(configuration not stated)", "inhibition": -1.34},
      {"smiles": "Oc1ccc(-n2cncn2)cc1", "inhibition": -7.43},
      {"smiles": "C/C(=N\\NC(N)=S)c1csc(-c2ccccc2)n1", "inhibition": -3.92},
      {"smiles": "Cn1c(CN2C(=O)CSc3ccc(C(F)(F)F)cc32)nnc1SCC(=O)c1ccccc1", "inhibition": -0.94},
      {"smiles": "O=C(Nc1ccccc1C(=O)NCc1c(F)cccc1Cl)c1ccccc1Cl", "inhibition": 2.65},
      {"smiles": "Cc1ccc(S(=O)(=O)NNC(=O)c2ccccc2N)cc1", "inhibition": -4.45},
      {"smiles": "COc1ccc(OC)c(CCCc2cc(OC)ccc2OC)c1", "inhibition": -1.32},
      {"smiles": "Cc1onc(-c2ccccc2)c1CNS(=O)(=O)c1ccc(-c2ccccn2)s1", "inhibition": -0.5},
      {"smiles": "CC(=O)OCC(=O)[C@@]1(O)[C@H](C)CC2C3CCC4=CC(=O)C=CC4(C)C3=CCC21C", "note": "(some centres not stated)", "inhibition": -5.02},
      {"smiles": "Cc1noc(C)c1S(=O)(=O)N1CCN(C2c3ccccc3-c3ccccc32)CC1", "inhibition": -0.47}
    ]}
  ]
}
